Results on 39 molecules are retold here after PubChem BioAssay (NCI).

The panel holds about 83,000 compounds, 20% with a hit somewhere; the sample as a whole holds those more often.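 Growth was measured after 48 h exposure to one concentration of compound in 96-well plates. Values under 10 count as active.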 Active and inactive are the calls of the source.

One experiment concerns MCF7 breast. Nature of the experiment: NCI-60 one-dose screen, 48 h (100 = growth as untreated, 0 = no growth, -100 = all killed). The conditions noted are these: 10 µM.
Turning to `Nc1nc(N)c2c(n1)NC1(C=C(O)c3ccccc31)C1=C(N2)c2ccccc2C1=O` (configuration not stated), the growth was 97.1% (inactive).

Turning to `COc1ccc(CCN2C(=O)/C(=C/c3ccc(C4Oc5ccccc5C5CC(c6cccc(OC)c6)=NN54)cc3)SC2=S)cc1` (configuration not stated), the growth was 93% (inactive).

Consider `O=C(Nc1ccc(N2CCNCC2)cc1)c1[nH]ncc1Nc1cc(Oc2ccccc2)ncn1`, for which the growth was -0.204% (active).

Turning to `O=C(CCc1nnc2sc(Cc3ccccc3Cl)nn12)c1nc2ncccc2[nH]1`, the growth is 80% (inactive).

Turning to `O=NN(Cc1cccnc1)C(=O)NC1CCCCC1`, the growth is 92.9% (inactive).

Take `CN(C)/C=C1\SC(=Nc2ccc(Cl)cc2)NC1=O`: the growth is 91% (inactive).

As to `CCOC(=O)c1cc2c(n1Cc1ccccc1)-c1oncc1CCC2`, the growth is 45.8% (inactive).

On to `O=C(c1ccccc1)N(C(=S)NCCc1ccc(Cl)cc1)c1ccccc1`, for which the growth is 38.6% (inactive).

For the molecule `COc1cccc(/C=C/C(=O)c2c(C)nc3ccccc3c2/C=C/c2ccccc2)c1OC`, the growth is 13.9% (inactive).

With `CCOC(=O)c1cc2c(n1Cc1cccc(OC)c1)-c1oncc1CCC2`, the growth is 14.1% (inactive).

For the molecule `COc1ccc(OC)c(NC(=O)/C(C#N)=C/c2ccco2)c1`, the growth is 47.9% (inactive).

`CCc1ccc(CNCC(O)c2ccccc2)cc1` (configuration not stated): the growth is 29.8% (inactive).

Regarding `CC/C=C\C[C@H](O)C/C=C1/C(=O)C=C[C@@H]1C/C=C\CCCC(=O)OCCS(=O)(=O)c1ccccc1`, the growth was 18.9% (inactive).

As for `O=C1c2cc(Br)ccc2Oc2cc([N+](=O)[O-])ccc2N1c1ccc(I)cc1F`, the growth was 97.1% (inactive).

For `COc1ccc(/C=C/C(=O)c2c(C)nc3ccccc3c2/C=C/c2ccccc2)cc1O`, the growth was 18.2% (inactive).

Turning to `COc1ccc(-c2nc(N3CCN(C(=O)C4CCCCC4)CC3)c3c4c(sc3n2)CCCC4)cc1`, the growth was -10.8% (active).

Turning to `O=c1oc2ccc(F)cc2c(=O)n1-c1ccc(Cl)cc1F`, the growth is 2.65% (active).

Take `COc1cc(C(=O)Nc2ccc(-c3nc4ccccc4[nH]3)cc2)cc(OC)c1OC`: the growth is 11.6% (inactive).

Turning to `O=c1oc2ccc(Cl)cc2c(=O)n1-c1ccc(I)cc1F`, the growth is 3.96% (active).

For the molecule `CCC1=C[C@@H]2CN(C1)Cc1c([nH]c3ccccc13)[C@@](C(=O)OC)(c1cc3c(cc1OC)N(C)[C@H]1[C@@](O)(C(=O)OC)[C@H](OC(C)=O)[C@]4(CC)[C@@H]5C[C@@H]5CN5CC[C@]31[C@@H]54)C2`, the growth is 3.46% (active).

On to `O=c1oc2ccc(F)cc2c(=O)n1-c1ccc(I)cc1F`, for which the growth was 1.73% (active).

Take `O=c1oc2ccc(I)cc2c(=O)n1-c1ccc(Cl)cc1F`: the growth was 2.84% (active).

On to `O=C1OC(c2ccccc2)(c2ccccc2)c2ccsc21`, for which the growth is 104% (inactive).

As for `O=c1oc2ccc(-c3ccc(F)cc3F)cc2c(=O)n1-c1cccc(C(F)(F)F)c1`, the growth was 3.59% (active).

Turning to `Cn1nc(C(C)(C)C)cc1NC(=O)Cc1ccc(/C=C2\C(=O)Nc3ccccc32)cc1`, the growth is 19.2% (inactive).

As to `Cc1ccc(Nc2nc(N)c3ccccc3n2)cc1Cl`, the growth is 68.7% (inactive).

With `O=C(c1ccccc1)N(CCc1ccc(Cl)cc1)C(=S)N(C(=O)c1ccccc1)c1ccccc1`, the growth is 35.7% (inactive).

Consider `O=C(COc1cc(O)c2c(=O)cc(-c3ccccc3)oc2c1)Nc1ccccc1`, for which the growth is 85.3% (inactive).

For `O=C1c2cc(I)ccc2Oc2cc([N+](=O)[O-])ccc2N1c1ccc(Cl)cc1F`, the growth was 80.7% (inactive).

For `Nc1ccc(-c2nn3c(CCC(=O)c4nc5ncccc5[nH]4)nnc3s2)c(O)c1`, the growth is 84.7% (inactive).

With `COc1c(B(O)O)cccc1-c1nc2ccc3[nH]ncc3c2c2c1C1CCC2C1` (configuration not stated), the growth is 61.8% (inactive).

In the case of `Oc1c(CN2CCN(c3ccccc3F)CC2)cc(Br)c2cccnc12`, the growth was 9.33% (active).

On to `O=C(Nc1ccc(F)cc1F)c1cc(Br)ccc1O`, for which the growth is -1.09% (active).

For the molecule `O=C(Nc1ccc(N2CCNCC2)cn1)c1[nH]ncc1Nc1ncnc2sccc12`, the growth is 20.1% (inactive).

In the case of `O=C1c2ccc3c4c(ccc(c24)C(=O)N1CCCCO)C(=O)N(CCCCO)C3=O`, the growth was 28.2% (inactive).

As for `CC[C@]1(O)C[C@@H]2CN(CCc3c([nH]c4ccccc34)[C@@](C(=O)OC)(c3cc4c(cc3OC)N(C)[C@H]3[C@@](O)(C(=O)OC)[C@H](OC(=O)CCCBr)[C@]5(CC)C=CCN6CC[C@]43[C@@H]65)C2)C1`, the growth was 12.9% (inactive).

As for `Nc1ncnc(N)c1NC(=O)c1ccc(OCc2ccccc2)cc1`, the growth is 103% (inactive).

For `O=c1oc2ccc(Cl)cc2c(=O)n1-c1ccc(F)cc1F`, the growth was 5.09% (active).

Another experiment deals with HCT-116 colon. The description is as above. The note with it: 10 µM unless noted.
For `Nc1nc(N)c2c(n1)NC1(C=C(O)c3ccccc31)C1=C(N2)c2ccccc2C1=O` (configuration not stated), the growth is 101% (inactive).

As to `COc1ccc(CCN2C(=O)/C(=C/c3ccc(C4Oc5ccccc5C5CC(c6cccc(OC)c6)=NN54)cc3)SC2=S)cc1` (configuration not stated), the growth was 102% (inactive).

Regarding `O=C(Nc1ccc(N2CCNCC2)cc1)c1[nH]ncc1Nc1cc(Oc2ccccc2)ncn1`, the growth is -33.6% (active).

On to `O=C(CCc1nnc2sc(Cc3ccccc3Cl)nn12)c1nc2ncccc2[nH]1`, for which the growth was 84% (inactive).

As to `O=NN(Cc1cccnc1)C(=O)NC1CCCCC1`, the growth is 104% (inactive).

With `CN(C)/C=C1\SC(=Nc2ccc(Cl)cc2)NC1=O`, the growth is 104% (inactive).

For the molecule `CCOC(=O)c1cc2c(n1Cc1ccccc1)-c1oncc1CCC2`, the growth was 64.7% (inactive).

Consider `O=C(c1ccccc1)N(C(=S)NCCc1ccc(Cl)cc1)c1ccccc1`, for which the growth is 62.2% (inactive).

For `COc1cccc(/C=C/C(=O)c2c(C)nc3ccccc3c2/C=C/c2ccccc2)c1OC`, the growth was 4.08% (active).

As to `CCOC(=O)c1cc2c(n1Cc1cccc(OC)c1)-c1oncc1CCC2`, the growth is 25.2% (inactive).

Turning to `COc1ccc(OC)c(NC(=O)/C(C#N)=C/c2ccco2)c1`, the growth is 95.1% (inactive).

As for `CCc1ccc(CNCC(O)c2ccccc2)cc1` (configuration not stated), the growth was 47.8% (inactive).

For the molecule `CC/C=C\C[C@H](O)C/C=C1/C(=O)C=C[C@@H]1C/C=C\CCCC(=O)OCCS(=O)(=O)c1ccccc1`, the growth is -23% (active).

As for `O=C1c2cc(Br)ccc2Oc2cc([N+](=O)[O-])ccc2N1c1ccc(I)cc1F`, the growth is 87.5% (inactive).

`COc1ccc(/C=C/C(=O)c2c(C)nc3ccccc3c2/C=C/c2ccccc2)cc1O`: the growth was 12% (inactive).

Consider `COc1ccc(-c2nc(N3CCN(C(=O)C4CCCCC4)CC3)c3c4c(sc3n2)CCCC4)cc1`, for which the growth was 17% (inactive).

As for `O=c1oc2ccc(F)cc2c(=O)n1-c1ccc(Cl)cc1F`, the growth is 3.98% (active).

`COc1cc(C(=O)Nc2ccc(-c3nc4ccccc4[nH]3)cc2)cc(OC)c1OC`: the growth was 24.1% (inactive).

On to `O=c1oc2ccc(Cl)cc2c(=O)n1-c1ccc(I)cc1F`, for which the growth was 2% (active).

Regarding `CCC1=C[C@@H]2CN(C1)Cc1c([nH]c3ccccc13)[C@@](C(=O)OC)(c1cc3c(cc1OC)N(C)[C@H]1[C@@](O)(C(=O)OC)[C@H](OC(C)=O)[C@]4(CC)[C@@H]5C[C@@H]5CN5CC[C@]31[C@@H]54)C2`, the growth is 6.72% (active).

As for `O=c1oc2ccc(F)cc2c(=O)n1-c1ccc(I)cc1F`, the growth is 7.36% (active).

Regarding `COc1ccc(C2C3=C(COC3=O)N(CCO)c3cc4c(cc32)CCC4)cc1OC` (configuration not stated), the growth was 14.3% (inactive).

Regarding `O=c1oc2ccc(I)cc2c(=O)n1-c1ccc(Cl)cc1F`, the growth was 7.44% (active).

Regarding `O=C1OC(c2ccccc2)(c2ccccc2)c2ccsc21`, the growth is 103% (inactive).

Take `O=c1oc2ccc(-c3ccc(F)cc3F)cc2c(=O)n1-c1cccc(C(F)(F)F)c1`: the growth is 8.28% (active).

Turning to `Cn1nc(C(C)(C)C)cc1NC(=O)Cc1ccc(/C=C2\C(=O)Nc3ccccc32)cc1`, the growth was 33.6% (inactive).

For the molecule `Cc1ccc(Nc2nc(N)c3ccccc3n2)cc1Cl`, the growth is 28.8% (inactive).

In the case of `O=C(c1ccccc1)N(CCc1ccc(Cl)cc1)C(=S)N(C(=O)c1ccccc1)c1ccccc1`, the growth was 69.6% (inactive).

As for `O=C(COc1cc(O)c2c(=O)cc(-c3ccccc3)oc2c1)Nc1ccccc1`, the growth was 57.4% (inactive).

Regarding `O=C1c2cc(I)ccc2Oc2cc([N+](=O)[O-])ccc2N1c1ccc(Cl)cc1F`, the growth was 67.8% (inactive).

As for `Nc1ccc(-c2nn3c(CCC(=O)c4nc5ncccc5[nH]4)nnc3s2)c(O)c1`, the growth was 86.7% (inactive).

As for `COc1c(B(O)O)cccc1-c1nc2ccc3[nH]ncc3c2c2c1C1CCC2C1` (configuration not stated), the growth is 20.5% (inactive).

Take `Oc1c(CN2CCN(c3ccccc3F)CC2)cc(Br)c2cccnc12`: the growth was -36.4% (active).

In the case of `O=C(Nc1ccc(F)cc1F)c1cc(Br)ccc1O`, the growth is 1.66% (active).

Regarding `O=C(Nc1ccc(N2CCNCC2)cn1)c1[nH]ncc1Nc1ncnc2sccc12`, the growth was -68.2% (active).

Consider `O=C1c2ccc3c4c(ccc(c24)C(=O)N1CCCCO)C(=O)N(CCCCO)C3=O`, for which the growth is 28.4% (inactive).

For the molecule `CC[C@]1(O)C[C@@H]2CN(CCc3c([nH]c4ccccc34)[C@@](C(=O)OC)(c3cc4c(cc3OC)N(C)[C@H]3[C@@](O)(C(=O)OC)[C@H](OC(=O)CCCBr)[C@]5(CC)C=CCN6CC[C@]43[C@@H]65)C2)C1`, the growth was 5.16% (active).

As to `Nc1ncnc(N)c1NC(=O)c1ccc(OCc2ccccc2)cc1`, the growth was 111% (inactive).

On to `O=c1oc2ccc(Cl)cc2c(=O)n1-c1ccc(F)cc1F`, for which the growth was 7.6% (active).
